Data: PubChem BioAssay (Tox21)
Inconclusive results are not listed. Entries that show only a call come without a potency. Activity calls are given as the source filed them. The call rests on the fitted dose curve; in most records, active means well fitted cell-killing curve with a large enough effect in the repeat runs; inconclusive means weak or mixed curves, or effect the other way; inactive means no such curve, though single readings can be large or run the other way. Positions of bridges follow the written chain, without caps; N, C: chain ends. Non-standard residues stand in square brackets, D forms with d. Residues, ends and D or L forms follow the SMILES beside them. *: point of attachment. X1 = CC[C@@H](C)[C@@H](N)C1=N[C@H](C(=O)*)CS1; d(aIle) = CC[C@H](C)[C@@H](N)C(=O)O; dOrn = NCCC[C@@H](N)C(=O)O
Potency means the concentration at half of the fitted maximal effect.

Assay: qHTS assay to identify small molecule antagonists of the glucocorticoid receptor (GR) signaling pathway - cell viability counter screen (AID 720693); further: nearly all actives have a fitted effect of over 55% in size
Conditions: GR-bla HeLa viability, CellTiter-Glo luminescence, 18 h, with 5 nM dexamethasone present; series mostly up to 58.5 µM
For `CN1[C@@H](CC(=O)c2ccccc2)CCC[C@H]1C[C@H](O)c1ccccc1`, the Potency was “inactive”.
With `CCN1CCCC1CNC(=O)c1cc(S(=O)(=O)CC)ccc1OC` (centres undefined) the Potency was “inactive”.
In the case of `Nc1nc(NC2CC2)c2ncn([C@@H]3C=C[C@@H](CO)C3)c2n1`, the Potency is reported as “inactive”.
In the case of `Cc1cc(N)c2ccccc2[n+]1CCCCCCCCCC[n+]1c(C)cc(N)c2ccccc21`, the Potency is reported as “inactive”.
In the case of `CC[C@@H](C)[C@H](N)C(=O)O`, the Potency is reported as “inactive”.
For `CCCCCCCCCCCCN1CCCC1=O`, the Potency was 43.6 µM (active).
In the case of `CC1(C)C[C@@H]1C(=O)N/C(=C\CCCCSC[C@H](N)C(=O)O)C(=O)O`, the Potency is reported as “inactive”.
For `CC12CCC(C[N+](C)(CCC[N+](C)(C)C)C1)C2(C)C` (centres undefined), the Potency was “inactive”.
With `CC(C)(COP(=O)(O)OP(=O)(O)OC[C@H]1O[C@@H](n2cnc3c(N)ncnc32)[C@H](O)[C@@H]1OP(=O)(O)O)C(O)C(=O)NCCC(=O)NCCS` (some centres undefined) the Potency was “inactive”.
In the case of `O=C1c2ccccc2-c2n[nH]c3cccc1c23`, the Potency is reported as “inactive”.
With `CO[C@H](C(=O)[C@@H](O)[C@@H](C)O)C1Cc2cc3cc(O[C@H]4C[C@@H](O[C@H]5C[C@@H](O)[C@H](O)[C@@H](C)O5)[C@@H](O)[C@@H](C)O4)c(C)c(O)c3c(O)c2C(=O)[C@H]1O[C@H]1C[C@@H](O[C@H]2C[C@@H](O[C@H]3C[C@](C)(O)[C@H](O)[C@@H](C)O3)[C@H](O)[C@@H](C)O2)[C@H](O)[C@@H](C)O1` (some centres undefined) the Potency was 1.34 µM (active).
For `CCOC(=O)Cc1ccc(-c2ccccc2)cc1`, the Potency was “inactive”.
For `CC(=O)O[C@H]1C[C@@H]2CC[C@@H]3[C@H](CC[C@@]4(C)[C@H]3C[C@H]([N+]3(C)CCCCC3)[C@@H]4OC(C)=O)[C@@]2(C)C[C@@H]1[N+]1(C)CCCCC1`, the Potency was “inactive”.
With `O=C1c2c(O)cccc2[C@H]([C@@H]2O[C@H](CO)[C@@H](O)[C@H](O)[C@H]2O)c2cc(CO)cc(O)c21` the Potency was “inactive”.
In the case of `CC1CCCCN1CCCOC(=O)c1ccccc1` (centres undefined), the Potency is reported as “inactive”.
For `O=C(O)CCCC/C=C(\c1ccccc1)c1cccnc1`, the Potency was “inactive”.
With `CC[C@@H](C)[C@@H](N)C1=N[C@H](C(=O)N[C@@H](CC(C)C)C(=O)N[C@@H](CCC(=O)O)C(=O)N[C@@H](C(=O)N[C@@H]2CCCCNC(=O)[C@@H](CC(N)=O)NC(=O)[C@@H](CC(=O)O)NC(=O)[C@@H](Cc3cnc[nH]3)NC(=O)[C@@H](Cc3ccccc3)NC(=O)[C@@H]([C@H](C)CC)NC(=O)[C@@H](CCCN)NC2=O)[C@@H](C)CC)CS1` (X1-LE[d(aIle)][dK][dOrn][dI][dF][dH][dD][dN]; lactam 4-C) the Potency was “inactive”.
For `NC(=S)NS(=O)(=O)c1ccc(N)cc1`, the Potency was “inactive”.
With `CC(=O)[C@]1(O)Cc2c(O)c3c(c(O)c2[C@@H](O[C@H]2C[C@H](N)[C@H](O)[C@H](C)O2)C1)C(=O)c1ccccc1C3=O` the Potency was 3.01 µM (active).
For `O=C1[O][Bi][O]c2ccccc21`, the Potency was “inactive”.
For `N=C(N)n1cccn1`, the Potency was “inactive”.
For `C=CC[N+]1([C@H]2C[C@H]3[C@@H]4CC[C@H]5C[C@H](O)[C@@H](N6CCOCC6)C[C@]5(C)[C@H]4CC[C@]3(C)[C@H]2OC(C)=O)CCCC1`, the Potency was “inactive”.
In the case of `CCc1ncnc2cc(OC)c(OC)cc12`, the Potency is reported as “inactive”.
In the case of `C=CC1=C(C(=O)O)N2C(=O)[C@@H](NC(=O)/C(=N\O)c3csc(N)n3)[C@H]2SC1` (stereo in doubt), the Potency is reported as “inactive”.
With `CC(=O)N[C@@H](C=O)[C@H](O)[C@H](O)[C@@H](O)CO` the Potency was “inactive”.
For `CNCC(=O)N[C@@H](CCCN=C(N)N)C(=O)N[C@H](C(=O)N[C@@H](Cc1ccc(O)cc1)C(=O)N[C@H](C(=O)N[C@@H](Cc1cnc[nH]1)C(=O)N1CCC[C@H]1C(=O)N[C@@H](C)C(=O)O)C(C)C)C(C)C`, the Potency was “inactive”.
In the case of `CCCOC(=O)c1ccccc1O`, the Potency is reported as “inactive”.
In the case of `CC(C)(S)C(=O)N[C@@H](CS)C(=O)O`, the Potency is reported as “inactive”.
With `CCCCCCCC/C=C\CCCCCCCC(=O)N(CCO)CCO` the Potency was 48.8 µM (active).
For `Oc1ccc(Cl)cc1C1CCCC1`, the Potency was “inactive”.
With `O=C(O)/C=C/C(=O)Nc1ccc(S(=O)(=O)Nc2nccs2)cc1` the Potency was “inactive”.
For `N#Cc1c(N(CC(=O)O)CC(=O)O)sc(C(=O)O)c1CC(=O)O`, the Potency was “inactive”.
In the case of `N[C@@H](Cc1ccc(O)c(O)c1)C(=O)O`, the Potency is reported as “inactive”.
In the case of `CC(C)c1ccc2sc3ccccc3c(=O)c2c1`, the Potency is reported as “inactive”.
